This is part of a sample that, as a whole, favours compounds with a hit. Of some 83,000 tested, about 20% had one in any assay.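 Plates (96-well) were seeded with cells, treated with compound at one concentration, and incubated for 48 hours before percent growth was determined.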 The source made the active and inactive calls.
Each compound was assayed on HCC-2998 colon (assay: NCI-60 one-dose screen, 48 h (100 = growth as untreated, 0 = no growth, -100 = all killed)). Settings: 10 µM unless noted.
Experimental: Growth inhibition of the HCC-2998 human tumor cell line is measured as a screen for anti-cancer activity. Cells are grown in 96 well plates and exposed to the test compound for 48 hours. Compounds are tested at a single concentration, which is 10^-5 M for most compounds. The reported endpoint is percent growth (GI% or GIPRCNT), where numbers from 0 - 100% represent growth inhibition, and numbers from -100% - 0 represent cell death. For example, a value of 40 represents 60% growth inhibition. A value of 0 means no net growth occurred over the course of the experiment. A value of -40 indicates 40% of cells at the beginning of the experiment died by the end of the experiment. A value of -100 means all cells are dead at the end of the experiment.
NCI-60 Human Tumor Cell Lines Screen was performed using the standard one-dose NCI protocol, which is described in more detail at https://dtp.cancer.gov/discovery_development/nci-60/default.htm.
Compounds with GIPRCNT values below 10 were considered active. Activity score was based on GIPRCNT using the following formula: […]
Score is 0 for GIPRCNT values of 100 or above, 50 for GIPRCNT values of 0, and 100 for GIPRCNT values of -100.

How did the growth turn out when `Nc1nc(Cl)c2c(C(F)(F)F)cn(CC3CCNCC3)c2n1` was run?
Its growth is 78.9% (inactive).

How did the growth turn out when `COC(=O)c1oc2c(C(C)=O)c(OCCCN(C)C)ccc2c1C` was run?
Its growth is 116% (inactive).

`CCCCN(CCCC)c1ccc(C(=N)c2ccc(N(C)C)cc2)cc1` was tested. Which growth did it give?
Its growth is -47.5% (active).

For `O=c1c2ccccc2sc2c(N3CCCC3)nc3ccccc3c12`, which growth is on record?
Its growth is 107% (inactive).

`C/C(=N/NC(=O)Cn1c2ccccc2c2ccncc21)c1cccs1` was tested. Which growth did it give?
The growth was 96.9% (inactive).

`COc1ccccc1N1CCN(CCCOc2ccc(OCCCN3CCN(c4ccccc4OC)CC3)c(C(=O)c3cc(OC)c(OC)c(OC)c3)c2)CC1` was tested. Which growth did it give?
Its growth is 107% (inactive).

How did the growth turn out when `O=C(/C=C/c1ccccc1)Oc1ccc(/C=C/c2cc(OC(=O)/C=C/c3ccccc3)cc(OC(=O)/C=C/c3ccccc3)c2)cc1` was run?
The growth was 104% (inactive).

How did the growth turn out when `COc1cc(C(=O)N2CCN(C(=O)c3cc(OC)c(OCc4ccccc4)cc3N)CC2)c(N)cc1OCc1ccccc1` was run?
Its growth is 102% (inactive).

Which growth does the source give for `ClC1c2ccccc2CCc2ccccc21` here?
Its growth is 107% (inactive).

Which growth does the source give for `COc1cccc(/C=N/C(=S)NC2(C)C3CCC(C3)C2(C)C)c1O` (stereo not given) here?
Its growth is 108% (inactive).

`C=C1C(=O)O[C@H]2[C@H]1CC/C(C(=O)NCCOCCOCC(=O)Nc1ccc(OC)c(C(N)=O)c1O)=C\CC[C@@]1(C)O[C@@H]21` was tested. Which growth did it give?
The growth was 104% (inactive).

For `CO[C@H]1/C=C/C=C/C=C/C[C@H](OC(=O)[C@@H](C)NC(=O)C2CCCCC2)[C@H](C)[C@@H](O)/C(C)=C\CCC2=CC(=O)C=C(NC(=O)C1)C2=O`, which growth is on record?
The growth was -19.2% (active).

With `CC(Cl)(CCl)CS(=O)(=O)c1ccc(Cl)cc1` (stereo not given) as the compound, how does the growth read?
Its growth is 104% (inactive).

With `CN(C)c1ccc2cc(-c3nc4ccccc4s3)c(N)nc2c1` as the compound, how does the growth read?
The growth was 77.6% (inactive).

With `COc1ccc(C(=O)NC(=O)Nc2ccc3c(c2)NC(=O)/C3=C\c2[nH]c(C)c(C(=O)O)c2C)c(F)c1` as the compound, how does the growth read?
Its growth is 46.6% (inactive).

How did the growth turn out when `COC(=O)c1ccc(NC(N)=NCC(C)(C)COc2ccc(C(F)(F)F)cc2)nc1` was run?
Its growth is 2.3% (active).

With `O=C1OC(=O)C2C3CC(c4ccccc43)C12` (stereo not given) as the compound, how does the growth read?
Its growth is 106% (inactive).

For `COc1cc(/C=C2/Oc3cc4occc4c(OC)c3C2=O)ccc1OCC(=O)Nc1ccncc1`, which growth is on record?
Its growth is 110% (inactive).

`COc1ccc(C(=O)NC(=O)Nc2ccc3c(c2)NC(=O)/C3=C\c2[nH]c(C)c(C(=O)O)c2C)cc1` was tested. Which growth did it give?
The growth was 97.7% (inactive).

`CC[C@@]1(O)C(=O)OCc2c1cc1n(c2=O)Cc2c-1nc1ccccc1c2/C=N/OC(C)(C)C` was tested. Which growth did it give?
The growth was 6.39% (active).

How did the growth turn out when `FC(F)(F)c1cn(CC2CNC2)c2ncnc(Cl)c12` was run?
Its growth is 99.5% (inactive).

How did the growth turn out when `COC(=O)Nc1nc2ccc(Sc3ccccc3)cc2[nH]1` was run?
The growth was 0.2% (active).

`Nc1ncc(-c2ccc3ncnc(Nc4cncc(Cl)c4)c3c2)cn1` was tested. Which growth did it give?
Its growth is 79.7% (inactive).

For `Cc1cn(-c2cc(C(=O)Nc3cccc(-n4ccc5c(NC(=O)c6ccccc6)nccc54)c3)cc(C(F)(F)F)c2)cn1`, which growth is on record?
Its growth is 12.7% (inactive).

`COc1cc(C(=O)C[n+]2ccccc2)ccc1OC(C)=O` was tested. Which growth did it give?
The growth was 105% (inactive).

With `COc1cc2ncn3c(=O)c4c5c(sc4nc3c2cc1OC)CCCCC5` as the compound, how does the growth read?
Its growth is 106% (inactive).

How did the growth turn out when `O=C(C[n+]1ccccc1Cl)c1ccc2c(c1)CCCC2` was run?
The growth was 103% (inactive).

How did the growth turn out when `COc1ccccc1C(OC(C)=O)OC(C)=O` was run?
The growth was 105% (inactive).

For `O=C(Nc1ccc(-n2ccc3c(NC(=O)c4ccccc4)nccc32)cc1)Nc1ccc(Cl)c(Cl)c1`, which growth is on record?
Its growth is -57.6% (active).

`COc1cc(Cn2cc3c(c2)-c2onc(CO)c2CC3)cc(OC)c1OC` was tested. Which growth did it give?
Its growth is 101% (inactive).

Which growth does the source give for `O=C(O)c1cc2ccccc2cc1Nc1ccccc1` here?
The growth was 99.1% (inactive).

Which growth does the source give for `O=C(NCCNc1nccc(-c2c(-c3cccc(O)c3)nc3sccn23)n1)c1cc(N2CCOCC2)cc(C(F)(F)F)c1` here?
The growth was 109% (inactive).

For `CC1CCc2cc(F)cc3c(=O)c(C(=O)O)cn1c23` (stereo not given), which growth is on record?
The growth was 105% (inactive).

How did the growth turn out when `CCCCCCCCCCCCCCCCNc1ccccc1` was run?
Its growth is 105% (inactive).

Which growth does the source give for `Nc1nccc2c1ccn2-c1ccc(NC(=O)Nc2cccc(C(F)(F)F)c2)cc1` here?
The growth was 115% (inactive).

Which growth does the source give for `C=C1C(=O)O[C@H]2[C@H]1CC/C(COC(=O)CCCC(=O)OC/C1=C/CC[C@@]3(C)O[C@H]3[C@H]3OC(=O)C(=C)[C@@H]3CC1)=C\CC[C@@]1(C)O[C@@H]21` here?
Its growth is 64.9% (inactive).

`Cc1cccc[n+]1CCC[n+]1ccccc1C` was tested. Which growth did it give?
Its growth is 107% (inactive).

For `CCCCCC/C=N/Nc1ccc([N+](=O)[O-])cn1`, which growth is on record?
Its growth is 85.9% (inactive).

Which growth does the source give for `O=C(Nc1ccc(-n2ccc3c(NC(=O)c4ccccc4)nccc32)cc1)c1cccc(C(F)(F)F)c1` here?
The growth was 44.2% (inactive).

Which growth does the source give for `c1coc(CSc2ncnc3nc[nH]c23)c1` here?
The growth was 107% (inactive).

Reference: PubChem BioAssay (NCI)
